Only some compounds are listed: those with a hit (about 7.5% of all), similar ones and a draw of the others.
ELG1 DNA repair: qHTS screen for small molecules that inhibit ELG1-dependent DNA repair in human embryonic kidney (HEK293T) cells expressing luciferase-tagged ELG1; HEK293T ELG1-luciferase reporter, luminescence, 16 h; DNA damage induced by 5-fluorouridine; 330,000 tested, 2.3% active; Potency, µM (titrated, usually from 46.1 µM), usual class: inhibitors; AID 504467, 2011; note: nearly all actives have a fitted effect of over 55% in size
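Step one: seed 2,000 cells per well. Step two: pin-transfer compound or DMSO alongside 5-fluorouridine. Step three: incubate 16 hr, 37 °C, 5% CO2. Step four: add ONE-Glo, wait 30 min, read luminescence.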
RORg inh: qHTS for inhibitors of ROR gamma transcriptional activity. Nuclear receptor ROR-gamma (Mus musculus), P51450. Drosophila S2 Gal4-RORgamma UAS-luciferase reporter, 20 h. Potency, µM (doses to about 53.6 µM), actives largely listed as inhibitors. 310,000 tested, 5.4% active. AID 2551, 2010; note: nearly all actives have a fitted effect of over 60% in size
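Schneider cells (Drosophila), stable Gal4 DBD–ROR gamma + UAS-luc; 1 hr cmpd preincubation; Cu2+ induction 700 uM final; 20 hr ambient; luminescence.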
TSHR antag: Antagonists of the Thyroid Stimulating Hormone Receptor: HTS campaign | Thyrotropin receptor (Homo sapiens), P16473 | 330,000 tested, 0.2% active | activity change, negative = inhibition, % at 11.5 µM | TSHR-expressing cells, TSH-stimulated cAMP HTRF, 2 h; hits give low values;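 active = activity change below a set negative limit, meaning inhibition stronger than a set level, cut at about -70% in these data; inconclusive = activity change between two set negative limits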
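TSHR-expressing cells were treated with compounds, then stimulated with TSH at EC80 (4nM final) for 2 hours at 37 deg C. Cellular cAMP was measured by HTRF competition between lysate cAMP and cAMP-d2 for a cryptate-labelled anti-cAMP antibody.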
B2AR arrestin: qHTS assay of beta-arrestin-biased ligands of beta2-adrenergic receptor. Beta-2 adrenergic receptor (Homo sapiens), P07550. beta-arrestin recruitment to beta2AR, cell-based reporter. Potency, µM (series often up to 46.1 µM), hits mostly activators. 330,000 tested, 0.02% active. AID 492947, 2010; note: nearly all actives have a fitted effect of over 65% in size
Target sequence (P07550 whole entry, looked up): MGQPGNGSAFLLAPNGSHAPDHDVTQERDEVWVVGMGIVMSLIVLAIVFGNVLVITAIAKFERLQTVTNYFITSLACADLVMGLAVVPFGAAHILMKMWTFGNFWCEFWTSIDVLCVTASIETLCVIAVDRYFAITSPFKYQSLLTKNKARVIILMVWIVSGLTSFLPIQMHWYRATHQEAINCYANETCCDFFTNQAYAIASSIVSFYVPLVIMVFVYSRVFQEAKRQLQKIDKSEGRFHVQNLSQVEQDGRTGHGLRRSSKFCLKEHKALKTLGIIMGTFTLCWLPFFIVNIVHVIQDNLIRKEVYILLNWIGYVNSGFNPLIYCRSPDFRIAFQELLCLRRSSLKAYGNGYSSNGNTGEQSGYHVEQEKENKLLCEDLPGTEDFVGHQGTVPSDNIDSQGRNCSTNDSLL
Gal4-VP16 FLuc: VP16 counterscreen qHTS for inhibitors of ROR gamma transcriptional activity | Potency, µM (series often up to 53.6 µM), usual class: inhibitors | AID 2546, 2010 | Drosophila S2 Gal4-VP16 UAS-luciferase, luminescence, 20 h | 310,000 tested, 3.5% active;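 note: Gal4-VP16 expression switched on by copper sulfate through the metallothionein promoter; nearly all actives have a fitted effect of over 50% in size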
Of the large screens only hits and unclear results are named; the others gave an inactive call. Unless noted, calls come from the whole dose curve; as a rule, active = well fitted curve in the direction sought with a large enough effect; inconclusive = small, poorly fitted or top-dose-only effect, or another doubt; inactive = no such curve, though single readings can be large; an effect the other way counts as inactive or inconclusive.

CCN(CC)CCSc1nnc2c3cc(F)ccc3n(Cc3ccccc3)c2n1	none
O=C(CN1CCC(NC(=O)Nc2ccc(F)cc2)CC1)Nc1ccccc1[N+](=O)[O-]	ELG1 DNA repair 18.3µM
CCCN1C(=O)S/C(=C/c2ccc(N3CCOCC3)o2)C1=O	ELG1 DNA repair inconclusive
Cc1nn(-c2ccccc2)cc1C(=S)Nc1ccccc1	ELG1 DNA repair inconclusive, RORg inh 11µM
O=C(N/N=C/c1ccnc2ccccc12)c1ccccc1O	ELG1 DNA repair inconclusive
CN(C)c1ccc(N/C=C/C(=O)c2ccco2)cc1	ELG1 DNA repair inconclusive, Gal4-VP16 FLuc 11µM
Cn1cccc1/C=C1\Cc2ccccc2C1=O	ELG1 DNA repair inconclusive
CCCCNS(=O)(=O)c1ccc2nc(SCC(=O)Nc3ccccc3Cl)[nH]c2c1	ELG1 DNA repair inconclusive, RORg inh inconclusive
COc1ccc(-c2cc(C(=O)Nc3c(Cl)cc(Cl)cc3Cl)c3ccccc3n2)cc1OC	none
Cc1ccc(OCC(=O)NNC(=O)CSc2ncc(C#N)c(N)n2)cc1	RORg inh 0.708µM, Gal4-VP16 FLuc inconclusive
COc1ccc(C2Nc3ccccc3C(=O)N2Cc2ccco2)cc1COc1ccccc1F (centres undefined)	ELG1 DNA repair 18µM
Cc1ccc(C2=NC3(CCCC3)NC2=S)cc1	ELG1 DNA repair inconclusive, RORg inh 2.5µM, Gal4-VP16 FLuc 7.9µM
Cc1ccc(SC[C@H](Cc2ccccc2)N2CC[C@@H](NC(=O)OCc3ccccc3)CCC2=O)cc1	RORg inh inconclusive
Cc1ccc(S(=O)(=O)CCC(=O)OCC(=O)NCCc2ccc(F)cc2)cc1	none (no result: RORg inh, Gal4-VP16 FLuc)
Oc1ccccc1C=NCc1ccccc1	none (no result: ELG1 DNA repair, TSHR antag, B2AR arrestin)
COc1cccc(C(=O)Nc2nnc(C(C)C)s2)c1	ELG1 DNA repair inconclusive, RORg inh 8.9µM, Gal4-VP16 FLuc inconclusive
CC[C@H](C)N	none (no result: ELG1 DNA repair, TSHR antag, B2AR arrestin)
O=C(Nc1ccccc1)OC[C@H](CN1CCCCC1)OC(=O)Nc1ccccc1	none (no result: ELG1 DNA repair, TSHR antag, B2AR arrestin)
CC(C)(C)c1cc(Br)c(O)c(N=Nc2ccc(S(=O)(=O)N3CCOCC3)cc2)c1	ELG1 DNA repair inconclusive, RORg inh 6.3µM, Gal4-VP16 FLuc inconclusive
CCCCC(CC(O)COCCC)c1n[nH]c(=S)n1-c1ccccc1 (centres undefined)	RORg inh 11µM, Gal4-VP16 FLuc inconclusive
CSc1cccc(NC(=S)NC(=O)CCc2ccccc2)c1	ELG1 DNA repair inconclusive, RORg inh 3.2µM, Gal4-VP16 FLuc 8.9µM
Cn1c(N2CCOCC2)c(/C=N/OC(=O)c2ccc(F)cc2)c2ccccc21	ELG1 DNA repair inconclusive, RORg inh 0.631µM, Gal4-VP16 FLuc 2.24µM
O=c1[nH]cc(N=Cc2cc([N+](=O)[O-])ccc2O)c(=O)[nH]1	none
Cc1ccc2nc(C)c(C(=O)N/N=C/c3cccs3)n2c1	RORg inh 11.2µM, B2AR arrestin inconclusive
O=c1[nH]c(Cc2ccc(Cl)cc2)nc2ccccc12	none
CCC(CC)c1nnc(NC(=O)[C@@H](NC(=O)c2cccc(C)c2)C(C)C)s1	RORg inh 20µM, Gal4-VP16 FLuc 16µM
O=c1[nH]n(-c2ccc(F)cc2)c2ncccc12	ELG1 DNA repair inconclusive
CN(C(=O)CSc1nc(N)c2c3c(sc2n1)CSC(C)(C)C3)c1ccccc1	ELG1 DNA repair 21µM
CCOc1ccc(NC2=C(OC)C(=O)c3ccccc3C2=O)cc1	none
NS(=O)(=O)c1ccc(CCNc2ncnc3c2c(-c2ccccc2)cn3-c2ccc(F)cc2)cc1	ELG1 DNA repair 16µM
COc1cc(-c2nn3c(-c4ccccc4)nnc3s2)cc(OC)c1OC	ELG1 DNA repair inconclusive
CS(=O)(=O)Nc1cccc(-c2ccc3ncnc(NCCN4CCOCC4)c3c2)c1	RORg inh inconclusive (no result: ELG1 DNA repair, TSHR antag, B2AR arrestin)
CCSc1nnc(NC(=O)CSc2nccn2-c2cc(C)cc(C)c2)s1	RORg inh 14µM, Gal4-VP16 FLuc inconclusive
Cc1cccc(NC(=O)CC(=O)Nc2cccc(C)c2)c1	none
CN1CCN(c2ccc(-c3cc(O)c4ncccc4c3)cc2)CC1	none (no result: ELG1 DNA repair, RORg inh, Gal4-VP16 FLuc)
O=C(CN1C(=O)NC2(CCCCC2)C1=O)Nc1ccc2c(c1)OCCCO2	ELG1 DNA repair inconclusive (no result: RORg inh, Gal4-VP16 FLuc)
COCCNC(=S)NN(c1ccccc1)c1ccccc1	RORg inh 7.9µM, Gal4-VP16 FLuc inconclusive
COc1ccc(N2C(=O)N3[C@@H]4c5ccccc5OC[C@@H]4[C@@H](c4ccccc4)[C@@]3(C)C2=O)cc1	none (no result: RORg inh, Gal4-VP16 FLuc)
Cc1cccc(NC(=O)NNC(=O)c2ccccn2)c1	none (no result: RORg inh, TSHR antag, Gal4-VP16 FLuc)
CCOc1ccc(C2/C(=C(\O)c3ccc4c(c3)OCCO4)C(=O)C(=O)N2Cc2cccnc2)cc1OCC (centres undefined)	ELG1 DNA repair inconclusive
Nc1nc2ccccc2n1C(=O)c1ccccc1	ELG1 DNA repair inconclusive, RORg inh 0.631µM, Gal4-VP16 FLuc 5.01µM
CC12CCC=CC1C(c1cccc(Br)c1)N(Cc1ccccc1)C2=O (centres undefined)	RORg inh inconclusive, Gal4-VP16 FLuc 12.6µM (no result: ELG1 DNA repair, TSHR antag, B2AR arrestin)
CCCC(c1nnnn1CC1CCCO1)N1CCN(c2nc3ccccc3s2)CC1 (centres undefined)	ELG1 DNA repair 23.1µM
C/C(=N/NC(=O)c1nnn(-c2nonc2N)c1COc1ccccc1)c1ccccc1Cl	RORg inh 22µM, Gal4-VP16 FLuc inconclusive
C=C(C)C(=O)/C=C/c1ccc(C(F)(F)F)cc1	none (no result: ELG1 DNA repair, TSHR antag, B2AR arrestin)
NC(=S)N=Nc1c(O)n(Cc2ccccc2)c2ccccc12	ELG1 DNA repair inconclusive, RORg inh 3.16µM, Gal4-VP16 FLuc inconclusive
Cc1nccn1CCc1n[nH]c(=S)n1Cc1ccccc1	none
COc1ccc(NC(=O)c2cc(-c3ccco3)nc3ccccc23)cc1S(=O)(=O)N1CCOCC1	ELG1 DNA repair 10µM
Cn1c2ccccc2c(=O)c2cc(C#CC3(O)CCCCC3)ccc21	ELG1 DNA repair inconclusive, RORg inh 11µM, Gal4-VP16 FLuc 16µM
COC(=O)C/C=C\[C@@H](C)[C@@H](/C=N\OCC[C@@H]1C=C[C@H](OC(C)=O)[C@H](COC(C)=O)O1)OC	none (no result: ELG1 DNA repair, TSHR antag, B2AR arrestin)
O=C(NC(=S)Nc1cccc(NC(=O)c2ccccc2Cl)c1)c1cccs1	ELG1 DNA repair inconclusive, RORg inh 11.2µM, Gal4-VP16 FLuc inconclusive
O=C(COc1ccccc1)NC(=S)Nc1ccc(Br)cn1	RORg inh 13µM, Gal4-VP16 FLuc inconclusive

Screens from PubChem BioAssay.
